{"source": "PubChem BioAssay AID2283302", "about": "(EPA ToxCast)", "note": "Results filed as inconclusive are left out. The source made the active and inactive calls. Rule for the calls: active = hit-call score of the fitted dose curve at least 0.9, where 1 is the maximum; inconclusive = response in the unintended direction; inactive = score below 0.9.", "data": [{"biological_target": "rat Gamma-HydroxyButyrate Receptor (GHB), Tspan17 (gene 306771) (UniProt Q4V8E0)", "sequence (Q4V8E0 whole entry, looked up)": "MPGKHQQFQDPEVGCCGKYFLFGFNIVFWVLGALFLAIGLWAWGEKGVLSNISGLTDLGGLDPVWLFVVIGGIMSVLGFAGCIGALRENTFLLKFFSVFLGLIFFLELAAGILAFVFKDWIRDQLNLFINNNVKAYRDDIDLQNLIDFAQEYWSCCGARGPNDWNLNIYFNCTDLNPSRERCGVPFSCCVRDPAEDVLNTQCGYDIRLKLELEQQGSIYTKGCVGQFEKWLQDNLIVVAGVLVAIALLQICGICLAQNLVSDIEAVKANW", "experiment": "NVS_GPCR_rGHB: NovaScreen (NVS) G Protein-Coupled Receptor Assay for rat Gamma-HydroxyButyrate Receptor (GHB)", "procedure": "NVS_GPCR_rGHB is a biochemical, single-readout assay that uses extracted gene-proteins from Rat forebrain in a tissue-based cell-free assay. Measurements were taken 1 hour after chemical dosing in a 48-well plate.NVS_GPCR_rGHB is one of one assay component(s) measured or calculated from the NVS_GPCR_rGHB assay. It is designed to make measurements of radioligand binding, a form of binding reporter, as detected with scintillation counting signals by Filter-based radiodetection technology.Data from the assay component NVS_GPCR_rGHB was analyzed into 1 assay endpoint. This assay endpoint, NVS_GPCR_rGHB, was analyzed in the positive analysis fitting direction relative to DMSO as the negative control and baseline of activity. Using a type of binding reporter, loss-of-signal activity can be used to understand changes in the binding as they relate to the gene Tspan17. Furthermore, this assay endpoint can be referred to as a primary readout, because the performed assay has only produced 1 assay endpoint. To generalize the intended target to other relatable targets, this assay endpoint is annotated to the gpcr intended target family, where the subfamily is metabotropic glutamate receptor.\nBinding assays used specific radioligands (tritiated, iodinated) with non-radioactive competitive displacement ligands in agonist or antagonist protocols (as indicated) and various reference compounds and inhibitors to titrate specific binding to receptors and transporters. Most enzyme assays (CYPs, kinases, phosphatases, proteases, HDACs) used recombinant protein and specific substrates (fluorescence mostly, some colorimetric and radioactive) and inhibitors, followed by a biochemical separation of substrate and product. All assays for the biochemical HTS were initially run in duplicate at a single concentration (10 uM for CYP450 assays and 25 uM for all others). Assay-chemical combinations meeting a pre-defined threshold (e.g., 30% inhibition and other criteria defined below) were then run in singleton concentration-response format with maximum concentration of 20 uM for CYPs and 50 uM for all others. Each assay was run with positive and negative controls, and concurrent controls on every plate. The follow-up (secondary) screen tested active chemical-pairs in concentration series, as well as a few additional assays not tested in the primary screen, some selected negative inactives, and several cases re-run in the concentration series for confirmatory purposes.", "values": [{"smiles": "Cc1cc(Cl)ccc1OCC(=O)O", "AC50": "25 µM (active)"}, {"smiles": "CC(C1CC1)C(O)(Cn1cncn1)c1ccc(Cl)cc1", "note": "(centres undefined)", "outcome": "inactive"}, {"smiles": "N#CSCSC#N", "AC50": "19.5 µM (active)"}, {"smiles": "CCOC(=O)CC(SP(=S)(OC)OC)C(=O)OCC", "note": "(centres undefined)", "outcome": "inactive"}, {"smiles": "CCOP(=O)(OCC)Oc1nc(Cl)c(Cl)cc1Cl", "outcome": "inactive"}, {"smiles": "COP(=S)(OC)Oc1nc(Cl)c(Cl)cc1Cl", "outcome": "inactive"}, {"smiles": "CO[C@@H]1[C@H](OC(=O)NC(=O)CCl)CC[C@]2(CO2)[C@H]1[C@@]1(C)O[C@@H]1CC=C(C)C", "outcome": "inactive"}, {"smiles": "CC(C)Oc1cccc(NC(=O)c2ccccc2C(F)(F)F)c1", "outcome": "inactive"}, {"smiles": "Clc1nc(Cl)nc(Nc2ccccc2Cl)n1", "AC50": "18.6 µM (active)"}]}]}
